The structures appear in SMILES notation. Compounds without any hit were thinned out: in the full panel of roughly 83,000, 20% have a hit.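 96-well plates, one dose, 48 hours. Percent growth reported; active if below 10.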 A number with no mark means an inactive call. Active and inactive are the calls of the source.

The test deals with NCI/ADR-RES ovarian. Put plainly: NCI-60 one-dose screen, 48 h (100 = growth as untreated, 0 = no growth, -100 = all killed). Conditions: 10 µM unless noted. The procedure:
Growth inhibition of the NCI/ADR-RES human […] tumor cell line is measured as a screen for anti-cancer activity. Cells are grown in 96 well plates and exposed to the test compound for 48 hours. Compounds are tested at a single concentration, which is 10^-5 M for most compounds. The reported endpoint is percent growth (GI% or GIPRCNT), where numbers from 0 - 100% represent growth inhibition, and numbers from -100% - 0 represent cell death. For example, a value of 40 represents 60% growth inhibition. A value of 0 means no net growth occurred over the course of the experiment. A value of -40 indicates 40% of cells at the beginning of the experiment died by the end of the experiment. A value of -100 means all cells are dead at the end of the experiment.
NCI-60 Human Tumor Cell Lines Screen was performed using the standard one-dose NCI protocol, which is described in more detail at https://dtp.cancer.gov/discovery_development/nci-60/default.htm.
Compounds with GIPRCNT values below 10 were considered active. Activity score was based on GIPRCNT using the following formula: […]
Score is 0 for GIPRCNT values of 100 or above, 50 for GIPRCNT values of 0, and 100 for GIPRCNT values of -100.
On to `CCCCCCCCCCCCCC[n+]1ccc2c(C)c3c(c(C)c2c1)c1cc(O)ccc1n3CC`, for which the growth was 59.9%. The result for `O=C(COc1ccc(/C=C2\Oc3ccccc3C2=O)cc1)Nc1nccs1` reads 91.6%; that for `Cc1ccc2nc(/C=C/c3ccc(N(C)C)cc3)cc(C)c2c1`, 25.2%; that for `C=C(C)[C@@H]1CC[C@]2(C(=O)NC(C)=O)CC[C@]3(C)[C@H](CC[C@@H]4[C@@]5(C)CCCNC(C)(C)[C@@H]5CC[C@]43C)[C@@H]12`, 29.4%.

Regarding `COc1ccc(N/N=C/c2ccc3c(c2)Sc2ccccc2N3C)cc1`, the growth was 79.6%.

In the case of `CC(=O)CC(=O)c1ccccc1.[Cu+2]`, the growth is 104%.

As for `O=c1ccc2nc(-c3ccccc3)nn(-c3ccccn3)c-2c1`, the growth was 101%.

As to `CN1C(=O)N(C)C2C1NN=c1s/c(=C\c3ccc(F)cc3)c(=O)n12` (stereo not given), the growth is 10.3%. The result for `CCCn1cnc2c(c1=N)C(c1ccc(Cl)cc1)c1sc3c(F)cccc3c1O2` (stereo not given) reads 80.7%; that for `CO[C@H]1CC(c2ccc[nH]2)=N[C@]12O[C@@H](C)C[C@@H]1CCCCCCCc3ccc([nH]3)[C@H]12`, 17.1%. In the case of `CCOC(=O)C1=C(C)N(C)C(=O)N(C)C1c1ccccc1` (stereo not given), the growth is 100%. To `COc1cc(OCc2cccc(-c3ccccc3)c2C)cc(OC)c1CN1CCCCC1C(=O)NCCOCCOCCN` (stereo not given) belongs 103%; to `CCCC[N+]1(C)CCN=C1Cc1ccccc1` (stereo not given), 107%; to `CC1(C)C2=C(C(=O)N1Cc1ccccc1)C(c1ccco1)N(C(=O)C1CCC1)CCN2` (stereo not given), 100%. The result for `CN1CC(c2ccccc2)C(C(=O)c2ccc(Br)cc2)C12C(=O)Nc1ccccc12` (stereo not given) reads 79.7%; that for `O=C(/C=C/c1ccco1)c1ccc(Nc2ccnc3cc(Cl)ccc23)cc1`, 73.9%.

For the compound `Cc1ccc(C2=Nc3c(N)nc(N)nc3NC(c3cccc(Nc4ccnc5cc(C(F)(F)F)ccc45)c3)C2)cc1` (stereo not given), the growth was 30.1%. To `C=C(CNCCc1ccc(O)cc1)[C@@H]1CC[C@]2(CO)CC[C@]3(C)[C@H](CC[C@@H]4[C@@]5(C)CCC(N)C(C)(C)[C@@H]5CC[C@]43C)[C@@H]12` (stereo not given in full) belongs 60.4%; to `CNc1nc2ncc(-c3c(C)noc3C)cc2n1Cc1ccccc1`, 67.4%; to `O=S(=O)(Nc1ccc(Br)cc1)c1ccc(-c2cnc(C3CC3)o2)cc1`, -2.19% (active). Turning to `O=C(Nc1cccc(Cl)c1)Oc1c(Cl)c(Cl)c(Cl)c(Cl)c1Cl`, the growth was 103%. To `CCCCCCCCNc1ncnc2c1ncn2Cc1nnc2c3ccccc3c(Cl)nn12` belongs 35.3%; to `COc1ccc(Nc2nc(Nc3cc(C)[nH]n3)c3cc(OC)c(OC)cc3n2)cc1`, -63.7% [20 µM] (active); to `O=C(CSc1nnc(-c2ccc(Cl)c(Cl)c2)n1-c1ccccc1)Nc1ccc(C(=O)/C=C/c2ccc(Cl)cc2)cc1`, 95.3%. As to `CCN1C(=O)N(CC)C2C1NN=c1s/c(=C\c3ccc(F)cc3)c(=O)n12` (stereo not given), the growth was 1.08% (active). The result for `O=C1C(Nc2ccc(Br)cc2)=C(I)C(=O)c2ncccc21` reads 1.39% (active); that for `O=C(Nc1ncc(Cc2ccc(Cl)cc2)s1)c1ccc2c(c1)OCCO2`, 10.9%; that for `N#C/C(=C\c1cccc2cnccc12)N1N=NC2C=CC=CC21` (stereo not given), 42.7%. To `Oc1ccc(C2OCCO2)c2cccnc12` belongs 27.5%; to `COc1cc2c(c(OC)c1OC)C(=O)CC(c1cccc(C(=O)Nc3ccc(Br)cc3)c1)O2` (stereo not given), 36.1%. The result for `Cn1ncc(CC(=O)O)c1-n1nnc2cc(Cl)ccc2c1=O` reads 101%. For the compound `COc1ccccc1-c1nc2ccc3[nH]ncc3c2c2c1CCCC2`, the growth is 80.6%. The result for `COC(=O)CCc1c(/C=C2\N=C(c3ccc[nH]3)C=C2OC)[nH]c(C)c1C(=O)OCc1ccccc1` reads 9.4% (active). To `Cc1c(Cl)cccc1NC(=O)c1sc2nc3c(cc2c1N)CCCC3` belongs 27.1%; to `COc1cccc2cc(N(C)c3ncnc4ccccc34)ccc12`, 8.39% (active). The result for `O=C1Nc2ccccc2/C1=C/c1cccn1CCCCCCn1c2ccccc2c(=O)c2ccccc21` reads 71.8%; that for `COc1ccc(Cn2cc(C(=O)N=Nc3c(O)[nH]c4ccc(Br)cc34)nn2)cc1`, 103%; that for `COc1cc2ncnc(Nc3ccc(S(=O)(=O)Nc4cc(C)on4)cc3)c2cc1OCCCN1CCOCC1`, 106%. As to `C#CCOc1cc(/C=N/Nc2nc(-c3ccc(OC)cc3)cs2)ccc1O`, the growth is 85.1%. Turning to `O=C(O)/C=C\C(=O)Nc1ccc2c(c1)Cc1cc(F)ccc1-2`, the growth is 102%.
